# Compounds with a hit are over-represented: about 11% of the library has one in this group of screens.
# HP1b chromo inh = blocks HP1-beta chromodomain binding to methylated histone tails; P83916; AlphaScreen HP1-beta / biotin-H3K9me3 peptide binding; Potency, µM (titrated, usually from 114 µM), hits mostly inhibitors; 390,000 compounds, 0.56% hits; further: nearly all actives have a fitted effect of over 70% in size
#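 Compound inhibition of the preformed complex between 50 nM HP1-beta and 50 nM biotinylated H3K9me3 peptide was read by AlphaScreen. Buffer was PBS pH 7.4 with 0.01% Tween-20. Incubations ran 30 min at room temperature, with 10 ug/mL donor/acceptor beads.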
# PLK1 PBD inh = inhibitors of human PLK1 polo-box domain binding | 360,000 compounds, 2.8% hits | P53350 | Potency, µM, usual class: inhibitors | Plk1 PBD binding of FITC phosphopeptide, fluorescence polarization; further: series mostly up to about 57 µM; nearly all actives have a fitted effect of over 65% in size
# VDR inh = blocks the human vitamin D receptor. P11473. VDR-SRC2-3 peptide fluorescence polarization, 2 h. Potency, µM, usual class: inhibitors. 400,000 compounds, 0.93% hits
#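 After 23 nl compound addition and a short centrifugation, plates sat for 2 hours at ambient temperature; polarization of fluorescence then indicated loss of VDR binding to peptide SRC2-3.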
# G9a block = blocks human histone lysine methyltransferase G9a. Q96KQ7. G9a H3K9 monomethylation, AlphaScreen, 2 h. Potency, µM (doses to about 102 µM), actives largely listed as inhibitors. 350,000 compounds, 8.8% hits. AID 504332; further: nearly all actives have a fitted effect of over 75% in size
#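 Signal arises when biotinylated H3K9 peptide, once monomethylated, bridges streptavidin donor and antibody-captured acceptor beads. Enzyme at 20 nM was preincubated 15 min with test compounds; peptide 500 nM and SAM 20 uM then reacted for 2 h.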
# BAZ2B inh = inhibitors of human BAZ2B bromodomain. Q9UIF8. AlphaScreen BAZ2B-H3K14Ac peptide displacement. Potency, µM (top dose mostly 114 µM), hits mostly inhibitors. 360,000 compounds, 4.4% hits. AID 504333; further: nearly all actives have a fitted effect of over 60% in size
#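 AlphaScreen luminescence quantifies BAZ2B engagement of H3K14Ac peptide; the protein and biotinylated peptide are both at 50 nM final, buffer PBS pH 7.4 with 0.01% Tween-20, all steps at room temperature.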
# JMJD2A Tudor inh = inhibitors of human JMJD2A Tudor domain; 390,000 compounds, 4.4% hits; O75164; AID 504339; Potency, µM (top dose mostly 114 µM), actives largely listed as inhibitors; AlphaScreen JMJD2A-Tudor / H3K4me3 peptide binding; further: nearly all actives have a fitted effect of over 50% in size
# Hits are given with their value; – = inactive; ? = inconclusive; · = no result given; ! = not confirmed by another sample; [ ] = remark or other dose. The call rests on the fitted dose curve; in most records, active means well fitted curve in the direction sought with a large enough effect; inconclusive means small, poorly fitted or top-dose-only effect, or another doubt; inactive means no such curve, though single readings can be large; an effect the other way counts as inactive or inconclusive.
SMILES,HP1b chromo inh,PLK1 PBD inh,VDR inh,G9a block,BAZ2B inh,JMJD2A Tudor inh
Cc1cccc(-c2nnc3n2N=C(c2ccccc2Br)CS3)c1,–,–,–,–,?,–
CCOC(=O)c1sc(N2C(=O)c3oc4ccc(F)cc4c(=O)c3C2c2cccc(OC)c2)nc1C (stereo not given),–,·,–,?,–,–
CC1Cc2ccccc2N1S(=O)(=O)c1cccc(C(=O)N2CC(=O)Nc3ccccc32)c1 (stereo not given),–,–,–,71µM,–,–
Cc1ccccc1CC(=O)NC1CCCc2ccccc21 (stereo not given),–,–,–,·,?,–
COc1cc(CNC(=O)CSCc2nc3cccnc3n2C2CCCCC2)cc(OC)c1OC,–,·,–,–,–,–
CC1CCCC(C)N1/N=C/c1cc(Br)c(O)c(Br)c1 (stereo not given),·,·,·,5.6µM,–,·
CCC(C)NC(=O)/C=C/c1cccs1 (stereo not given),–,–,–,–,–,–
O=C(c1cccs1)n1nc(-c2ccco2)nc1SCc1ccccc1,–,–,–,–,–,–
COc1ccccc1N1CCN(c2ncnc3c2cnn3-c2cccc(Cl)c2)CC1,–,·,–,–,–,–
COc1ccc(NC(=O)CCC(=O)c2cc(C)sc2C)cc1,–,–,–,–,–,–
Nc1ccc(Cn2ccc3c4c(N)nc(N)nc4ccc32)cc1,79µM,–,–,·,·,45µM
Cc1ccc(N2C(=O)c3n[nH]c(C)c3C2c2ccc(Cl)cc2)cc1 (stereo not given),–,·,?,–,·,–
O=S(=O)(c1ccccc1)N1CCN(S(=O)(=O)c2ccccc2)CC1,–,·,–,·,·,–
Nc1ccccc1C(=O)NCc1ccccc1,–,3.77µM,?,–,–,35.5µM
COc1cc(C(=O)OCCc2c(C)nc3nc[nH]n3c2=O)cc(OC)c1OC,–,–,–,–,–,–
COc1cccc(NC(=S)NCc2ccc(F)cc2)c1,–,–,–,·,–,–
C=CCn1c(-c2cccn(Cc3ccc(Cl)cc3Cl)c2=O)n[nH]c1=S,–,–,–,2.8µM,–,56µM
CC(C)CCn1c(COc2ccccc2)n[nH]c1=S,–,–,–,1.78µM,–,–
Oc1ccc(N=Nc2ccccc2)o1,–,?,89.1µM,39.8µM,–,–
CCN(CC)c1ccc(/C=C(\C#N)c2nc(-c3cccs3)c(NC(C)=O)s2)cc1,·,·,·,10µM,20µM,·
CN(C(=O)CSc1nnc(-c2ccc(F)cc2)c2ccccc12)C1CCS(=O)(=O)C1 (stereo not given),–,?,–,22µM,?,–
CC1(C)CC(=O)c2sc(NS(=O)(=O)c3ccc(Cl)cc3)nc2C1,–,–,–,35.5µM,?,–
O=C(O)C1OC(C(=O)O)C(C(=O)O)C1C(=O)O (stereo not given),–,–,–,·,·,20µM
Cc1ccc(S(=O)(=O)Nc2ccc(F)cc2)cc1C(=O)N1CCOCC1,–,–,–,·,·,–
CC1(C)CC(=O)c2sc(NS(=O)(=O)c3ccc(Br)cc3)nc2C1,–,–,–,50.1µM,–,–
SMILES,HP1b chromo inh,PLK1 PBD inh,VDR inh,G9a block,BAZ2B inh,JMJD2A Tudor inh
CCCCCc1cc(=O)oc2c(C(CCN3CCN(c4ccccc4)CC3)c3ccc(N(C)C)cc3)c(OC)cc(OC)c12 (stereo not given),?,–,–,?,6.31µM,22.4µM
CNC(=O)c1c(NC(=O)CCS(=O)(=O)c2ccc(C)cc2)sc2c1CCN(C(=O)OC)C2,–,?,?,50µM,–,–
N#Cc1ccccc1NC(=O)CSc1nnc(N)s1,–,·,–,?,–,–
CCSCc1nnc(SCC(=O)c2ccc(OC)cc2)n1C,–,–,–,?,–,50µM
Cc1c2cnn(CC(=O)N3CCN(c4ccccc4)CC3)c(=O)c2c(C)n1Cc1ccc(F)cc1,–,·,–,–,–,–
Cc1cc(C(=O)N2CCN(C/C=C/c3ccccc3)CC2)no1,–,–,–,50µM,–,–
COc1ccc(/C=N/NC(=O)C(=O)/C=C2\NC3(CCCC3)Cc3ccccc32)cc1,–,–,–,–,–,–
Cc1cccc2cc(C(c3nnnn3CC3CCCO3)N3CCc4ccccc4C3)c(=O)[nH]c12 (stereo not given),–,–,–,3.16µM,–,–
O=C(CSc1nccn1-c1ncc(C(F)(F)F)cc1Cl)c1ccc(Br)cc1,–,2.4µM,?,?,–,–
O=C(CCNc1ccccc1)c1cccc([N+](=O)[O-])c1,–,?,89µM,18µM,?,?
C=CCn1c(-c2cccn(Cc3ccc(Cl)cc3)c2=O)n[nH]c1=S,–,–,–,4.5µM,–,10µM
O=C(NCCc1ccccc1)c1ccc(-c2ccccc2Cl)o1,–,–,–,44.7µM,–,–
CCOC(=O)Cc1csc(NC(=O)Cc2ccc(Br)cc2)n1,–,–,–,56µM,–,–
O=c1cc(Br)c(O)c(Br)cc1Br,?,21µM,?,·,·,22µM
CN(C)c1ccc(C=c2c3cc([N+](=O)[O-])ccc3n3c2cc(-c2ccccc2)[n+]3C)cc1,11µM,2.7µM,?,·,·,11µM
COc1ccc([C@H]2C[C@H](n3cc(COC(=O)c4ccccc4)nn3)[C@@H](O)CN2CC2CCCCC2)cc1,·,–,·,·,·,·
COc1ccccc1C(=O)N(c1ccc(C)cc1)S(=O)(=O)c1ccc(Cl)cc1,–,·,–,–,–,–
O=C(C1CC(=O)N(c2ccc(F)c(Cl)c2)C1)N1CCOCC1 (stereo not given),·,–,·,·,·,·
CCN(CC)c1ccc(C=Nc2ccccc2)c(O)c1,?,–,–,?,–,–
c1ccc(Oc2cccc(CN3CCCCC3)c2)cc1,–,–,–,–,?,–
COc1ccccc1C(=O)NC(=S)Nc1cccc2cc(O)ccc12,–,–,–,·,·,?
CN(C(=O)CSc1nc(-c2ccccc2)c(-c2ccccc2)o1)C1CCS(=O)(=O)C1 (stereo not given),?,30µM,–,?,?,?
CC(=O)Nc1ccc(S(=O)(=O)NCC(=O)NCCc2ccc(S(N)(=O)=O)cc2)cc1,–,–,–,–,–,–
Cc1[nH]n(-c2ccccc2)c(=O)c1N=Nc1c(O)cc(S(=O)(=O)N(C)C)c2ccccc12,18µM,30µM,–,3.5µM,7.9µM,20µM
COc1ccccc1NC(=O)/C=C\C(=O)O,–,?,–,?,·,–
SMILES,HP1b chromo inh,PLK1 PBD inh,VDR inh,G9a block,BAZ2B inh,JMJD2A Tudor inh
Cc1ccc(OCc2cc(C(=O)N3CCc4[nH]cnc4C3c3ccccn3)no2)cc1C (stereo not given),–,–,–,70.8µM,?,?
O=C(COC(=O)C1C2CC3OC(=O)C1C3C2)Nc1ccccc1 (stereo not given),–,–,–,50µM,–,–
CCc1ccc(OC(C)C(=O)Nc2ccc(S(=O)(=O)Nc3nccs3)cc2)cc1 (stereo not given),–,–,–,–,–,–
N=C1SC(CC(=O)Nc2ccc([N+](=O)[O-])cc2)C(=O)N1c1ccccc1 (stereo not given),–,–,–,–,–,–
COc1cccc(CNCCSc2nnnn2C)c1,–,–,–,56µM,–,–
O=C(Cc1cccc(NC(=O)C2CCCN(C(=O)C3CCCC3)C2)c1)Nc1cccc(C(=O)N2CCOCC2)c1 (stereo not given),–,–,–,·,·,–

# Source: PubChem
